# Test results from PubChem BioAssay (NCATS).
# Inconclusive results are not listed. Entries that show only a call come without a potency. Active and inactive are the calls of the source. Unless noted, calls follow the shape of the dose curve; as a rule, active = well fitted inhibition curve with a large enough effect; inconclusive = small, poorly fitted or top-dose-only effect; inactive = flat fitted curve, though single readings scatter.
# Target: Peptidyl-prolyl cis-trans isomerase NIMA-interacting 1 (Homo sapiens) (UniProt Q13526)
# Assay: qHTS Validation Assay to Find Inhibitors of Pin1 (AID 504536; active = well fitted inhibition curve with a large enough effect in the polarisation, with a control signal flat, not every such curve was filed as active; the % refers to the polarisation)
# Conditions: Pin1 fluorescence polarization peptide binding assay; series mostly up to 57.5 µM
# In short: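 Fluorescence polarization competition: compounds (titration) displace HiFluor-488-labeled Pin1-1b peptide from Pin1 (0.3 uM final) in pH 7.5 HEPES buffer with DTT, 10 min at room temperature; %Activity normalized to no-enzyme wells, curves fitted.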
# Sequence of Peptidyl-prolyl cis-trans isomerase NIMA-interacting 1 (Homo sapiens) (Q13526 whole entry, looked up): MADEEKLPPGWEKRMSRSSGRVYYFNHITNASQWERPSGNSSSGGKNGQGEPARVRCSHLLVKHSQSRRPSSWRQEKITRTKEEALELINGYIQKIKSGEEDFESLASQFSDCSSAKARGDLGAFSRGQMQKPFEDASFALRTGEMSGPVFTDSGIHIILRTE
row,Compound,Potency
1,C[C@@H](CN1CCC(Cc2ccccc2)CC1)[C@@H](O)c1ccc(O)cc1,inactive
2,NC(=O)C(=O)O,inactive
3,CNCC[C@H](Oc1ccc(C(F)(F)F)cc1)c1ccccc1,inactive
4,CC(=O)SCC[N+](C)(C)C,inactive
5,CN1[C@@H](CC(=O)c2ccccc2)CCC[C@H]1C[C@H](O)c1ccccc1,inactive
6,CN1C2CCC1CC(OC(=O)C(O)c1ccccc1)C2 (stereo not drawn),inactive
7,N=C(N)SCCc1ccc(CCSC(=N)N)cc1,inactive
8,C=CC(N)CCC(=O)O (stereo not drawn),inactive
9,CCCCCCCCCCCCCCCCCCNC(=O)OCC(COP(=O)([O-])OCC[n+]1ccsc1)OC (stereo not drawn),inactive
10,COc1cccc(OC)c1OCCNCC1COc2ccccc2O1 (stereo not drawn),inactive
11,CCC1C(=O)OCC1Cc1cncn1C (stereo not drawn),inactive
12,NC(CCCP(=O)(O)O)C(=O)O (stereo not drawn),inactive
13,Cc1ccccc1CNc1ncnc2c1ncn2C1OC(CO)C(O)C1O (stereo not drawn),inactive
14,O=C(O)CC[C@@H](C(=O)O)N1C(=O)c2ccccc2C1=O,inactive
15,CC(C)(C=O)Cc1cc(C(C)(C)C)c(O)c(C(C)(C)C)c1,inactive
16,CC1OC1P(=O)(O)O (stereo not drawn),inactive
17,NCCNC(=O)c1ncsc1-c1cccc(F)c1,inactive
18,CCCCCCCCCCCCCCCC(=O)OC(CC(=O)O)C[N+](C)(C)C (stereo not drawn),inactive
19,C[N+](C)(CCCCCC[N+](C)(C)CCCN1C(=O)c2cccc3cccc(c23)C1=O)CCCN1C(=O)c2cccc3cccc(c23)C1=O,inactive
20,NCCSSCCN,inactive
21,CN(C)C(N)=NCCC[C@H](N)C(=O)O,inactive
22,Fc1ccc(C(OCCCc2cnc[nH]2)c2ccc(F)cc2)cc1,inactive
23,O=C(O)c1cc(=O)c2c(Cl)cc(Cl)cc2[nH]1,inactive
24,CN(C)CCC(c1ccc(Cl)cc1)c1ccccn1 (stereo not drawn),inactive

# Target: Phosphoglycerate kinase, glycosomal (Trypanosoma brucei brucei) (UniProt P07378)
# Assay: qHTS Validation Assay to Find Inhibitors of Phosphoglycerate Kinase (AID 504547)
# Conditions: enzymatic PGK inhibition, coupled luminescence read-out; series mostly up to 57.5 µM
# In short: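 Compounds are pinned into the substrate/PGK mixture, and GAPDH (100nM final) is added to start the reaction by producing 1,3-BPG. After 60 minutes at room temperature, Kinase-Glo Plus is added and luminescence is measured 10 minutes later.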
# Sequence of Phosphoglycerate kinase, glycosomal (Trypanosoma brucei brucei) (P07378 whole entry, looked up): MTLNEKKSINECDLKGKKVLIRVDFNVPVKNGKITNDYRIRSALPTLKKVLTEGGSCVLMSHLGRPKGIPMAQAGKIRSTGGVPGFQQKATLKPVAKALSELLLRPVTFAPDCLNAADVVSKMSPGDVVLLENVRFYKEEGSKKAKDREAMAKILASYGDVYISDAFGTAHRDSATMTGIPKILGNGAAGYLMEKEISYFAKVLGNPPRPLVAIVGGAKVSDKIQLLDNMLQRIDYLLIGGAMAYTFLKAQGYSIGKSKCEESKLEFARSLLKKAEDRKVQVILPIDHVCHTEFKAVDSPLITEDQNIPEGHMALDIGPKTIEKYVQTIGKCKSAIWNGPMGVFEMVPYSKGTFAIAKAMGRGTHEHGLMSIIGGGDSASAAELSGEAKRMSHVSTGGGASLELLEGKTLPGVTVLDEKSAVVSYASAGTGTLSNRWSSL
row,Compound,Potency
1,O=C(O)/C=C/C(O)c1ccc(Cl)cc1 (stereo not drawn),inactive
2,C[C@@H](CN1CCC(Cc2ccccc2)CC1)[C@@H](O)c1ccc(O)cc1,inactive
3,NC(=O)C(=O)O,inactive
4,CNCC[C@H](Oc1ccc(C(F)(F)F)cc1)c1ccccc1,inactive
5,CC(=O)SCC[N+](C)(C)C,inactive
6,CN1[C@@H](CC(=O)c2ccccc2)CCC[C@H]1C[C@H](O)c1ccccc1,inactive
7,CN1C2CCC1CC(OC(=O)C(O)c1ccccc1)C2 (stereo not drawn),inactive
8,O=Nc1ccc2oc(=O)ccc2c1,inactive
9,N=C(N)SCCc1ccc(CCSC(=N)N)cc1,inactive
10,CCCCCCCCCCCCCCCCCCNC(=O)OCC(COP(=O)([O-])OCC[n+]1ccsc1)OC (stereo not drawn),inactive
11,CC(C)NC[C@H](O)COc1cccc2[nH]ccc12,inactive
12,CCC1C(=O)OCC1Cc1cncn1C (stereo not drawn),inactive
13,Cc1ccccc1CNc1ncnc2c1ncn2C1OC(CO)C(O)C1O (stereo not drawn),inactive
14,O=C(O)CC[C@@H](C(=O)O)N1C(=O)c2ccccc2C1=O,inactive
15,CC(C)(C=O)Cc1cc(C(C)(C)C)c(O)c(C(C)(C)C)c1,inactive
16,CC1OC1P(=O)(O)O (stereo not drawn),inactive
17,CN(C)c1nc2c(Br)c(Br)c(Br)c(Br)c2[nH]1,inactive
18,NCCNC(=O)c1ncsc1-c1cccc(F)c1,inactive
19,CCCCCCCCCCCCCCCC(=O)OC(CC(=O)O)C[N+](C)(C)C (stereo not drawn),inactive
20,NCCSSCCN,inactive
21,CN(C)C(N)=NCCC[C@H](N)C(=O)O,inactive
22,Fc1ccc(C(OCCCc2cnc[nH]2)c2ccc(F)cc2)cc1,inactive
23,O=C(O)c1cc(=O)c2c(Cl)cc(Cl)cc2[nH]1,inactive
24,CN(C)CCC(c1ccc(Cl)cc1)c1ccccn1 (stereo not drawn),inactive
